The values below come from PubChem BioAssay.

Assay [1] in a line: compound effects on lung adenocarcinoma cell viability – A549, calcein-AM fluorescence, 48 h, basal, profiling panel (AID 1162). Further: test concentration not given here. Particulars: higher = more signal.
Assay [2] in a line: compound effects on differentiated 3T3-L1 adipocyte viability – cell-based, 3T3-L1 adipocytes, calcein-AM fluorescence, 48 h, basal, profiling panel (AID 1163). Further: test concentration not given here. Particulars: 3T3-L1 adipocytes viability, higher = more signal.
Assay [3] is described as follows: compound effects on hepatocellular carcinoma cell viability – HepG2, calcein-AM fluorescence, 48 h, basal, profiling panel (AID 1164). Further: test concentration not given here. To be noted: higher = more signal.
Assay [4] can be described thus: compound effects on multiple myeloma cell viability – MM1S, calcein-AM fluorescence, 48 h, basal, profiling panel (AID 1165).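 Further: viability of MM1S multiple myeloma cells under basal unstimulated conditions; test concentration not given here.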 Particulars: higher = more signal.
A short description of assay [5]: calcein-AM signal in unstimulated myeloma cells – cell-based, calcein-AM fluorescence, 48 h, PK04 Diversity Set, profiling panel (AID 1166).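 Further: cells grown under basal conditions without added stimulus; test concentration not given here.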 To be noted: RPMI8226 myeloma viability, higher = more signal.
Assay [6] in a line: JC-1 mitochondrial signal, unstimulated HepG2 cells – cell-based, JC-1 fluorescence, 24 h, 100 nL compound, profiling panel (AID 1167). Further: test concentration not given here. Particulars: HepG2 mitochondrial potential, higher = more signal.
Assay [7] is described as follows: JC-1 mitochondrial signal, unstimulated adipocytes – cell-based, JC-1 fluorescence, 3T3-L1 adipocytes, 24 h, 100 nL compound, profiling panel (AID 1168). Further: test concentration not given here. To be noted: JC-1 mitochondrial fluorescence, higher = more signal, called active from +8 up or from −8 down.
Assay [8] can be described thus: JC-1 mitochondrial signal, unstimulated myeloma cells – cell-based, JC-1 fluorescence, RPMI8226, 24 h, 100 nL compound, profiling panel (AID 1169). Further: test concentration not given here. To be noted: JC-1 mitochondrial potential fluorescence, higher = more signal.
Assay [9] in a line: JC-1 mitochondrial signal, unstimulated MM1S myeloma – cell-based, JC-1 fluorescence, 24 h, 100 nL compound, profiling panel (AID 1170). Further: test concentration not given here. To be noted: MM1S mitochondrial potential, higher = more signal.
Assay [10] in a line: resazurin metabolic signal in A549 cells – cell-based, resazurin fluorescence, 24 h, PK04 Diversity Set, profiling panel (AID 1171). Further: test concentration not given here. Particulars: A549 viability, higher = more signal, called active from +8 up or from −8 down. (Resazurin is reduced to fluorescent resorufin, in cell work by metabolically active cells.)
Assay [11] in a line: resazurin metabolic signal in HepG2 cells – cell-based, resazurin fluorescence, 24 h, PK04 Diversity Set, profiling panel (AID 1172). Further: test concentration not given here. To be noted: HepG2 viability, higher = more signal.
Assay [12] in a line: budding yeast growth changes without added modifier – OD600, strain BY4716, 24 h, basal condition, primary screen (AID 1173). Particulars: S. cerevisiae BY4716 growth, OD600, 24 h; higher = more signal, called active from +8 up or from −8 down.
Assay [13] in a line: viability profiling in MM1S myeloma cells – cell-based, resazurin fluorescence, basal, 24 h, PK04 Diversity Set, profiling panel (AID 1174). Further: test concentration not given here. Particulars: higher = more signal, called active from +8 up or from −8 down.
In assay [14] the target is Dihydroorotate dehydrogenase (quinone), mitochondrial (Plasmodium falciparum (isolate 3D7)) (UniProt Q08210). Kind of assay: inhibition of P. falciparum DHODH – biochemical, C-terminal His tag, absorbance 600 nm, primary screen (AID 1175).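 Further: recombinant parasite enzyme with a five histidine tag at its C terminus; test concentration not given here.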 Particulars: PfDHODH enzyme, DCIP absorbance 600 nm; higher = more signal, called active from +8 up or from −8 down.
Sequence of Dihydroorotate dehydrogenase (quinone), mitochondrial (Plasmodium falciparum (isolate 3D7)) (Q08210 whole entry, looked up): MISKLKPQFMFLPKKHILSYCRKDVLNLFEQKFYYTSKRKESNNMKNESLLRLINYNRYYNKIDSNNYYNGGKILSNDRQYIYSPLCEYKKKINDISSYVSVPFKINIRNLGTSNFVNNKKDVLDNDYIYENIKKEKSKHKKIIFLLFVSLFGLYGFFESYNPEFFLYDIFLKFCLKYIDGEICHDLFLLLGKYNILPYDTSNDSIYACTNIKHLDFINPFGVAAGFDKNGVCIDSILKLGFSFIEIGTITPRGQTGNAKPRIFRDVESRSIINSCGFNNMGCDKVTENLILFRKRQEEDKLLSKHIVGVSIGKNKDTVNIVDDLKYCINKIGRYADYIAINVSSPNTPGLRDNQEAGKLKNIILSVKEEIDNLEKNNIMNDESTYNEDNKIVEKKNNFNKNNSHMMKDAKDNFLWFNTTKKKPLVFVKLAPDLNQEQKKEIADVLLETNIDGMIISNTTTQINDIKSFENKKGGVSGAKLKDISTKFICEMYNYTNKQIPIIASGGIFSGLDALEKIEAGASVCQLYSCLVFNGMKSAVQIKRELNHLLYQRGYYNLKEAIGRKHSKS
A short description of assay [15]: inhibition of PAO1 biofilm formation – strain PAO1, LB-PBS medium, absorbance 600 nm, primary screen (AID 1176). Further: test concentration not given here. To be noted: P. aeruginosa PAO1 growth/biofilm, A600, 12 h; higher = more signal.
Assay [16] in a line: growth modulation of vineyard yeast isolate – strain RM11-1a, OD600, basal, 24 h, primary screen (AID 1177).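 Further: cultures grown under basal conditions with no added stressor; test concentration not given here.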 Particulars: S. cerevisiae RM11-1a growth, OD600, 24 h; higher = more signal, called active from +8 up or from −8 down.
A short description of assay [17]: growth of efflux-deficient E. coli DRC39 – strain DRC39, OD650, 24 h, E. coli filamentation inducers, primary screen (AID 1178).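 Further: growth measured as culture turbidity by optical density at 650 nm; test concentration not given here.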 To be noted: E. coli DRC39 acrAB, higher = more signal, called active from +8 up or from −8 down.
Assay [18] in a line: growth of efflux-deficient E. coli DRC39 – strain DRC39, OD650, 48 h, E. coli filamentation inducers, primary screen (AID 1179).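 Further: screen aims at cell division blockers that make cells filament.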 Particulars: E. coli DRC39 delta-acrAB growth, higher = more signal, called active from +8 up or from −8 down.
A short description of assay [19]: viability profiling in RPMI8226 myeloma cells – cell-based, resazurin fluorescence, basal, 24 h, PK04 Diversity Set, profiling panel (AID 1180).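 Further: RPMI8826 multiple myeloma cell line at 5000 cells per well; test concentration not given here.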 Particulars: higher = more signal.
Assay [20] concerns the target E3 ubiquitin-protein ligase XIAP (Homo sapiens) (UniProt P98170). Put plainly: small molecules binding XIAP protein – biophysical, small-molecule microarray, fluorescence 635 nm, primary screen (AID 1181).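 Further: score merges 667 nm emission and signal to noise over triplicate slides.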 To be noted: higher = more signal.

Active and inactive are the calls of the source. Unless noted, how the calls were made is not given here.

Sequence of E3 ubiquitin-protein ligase XIAP (Homo sapiens) (P98170 whole entry, looked up): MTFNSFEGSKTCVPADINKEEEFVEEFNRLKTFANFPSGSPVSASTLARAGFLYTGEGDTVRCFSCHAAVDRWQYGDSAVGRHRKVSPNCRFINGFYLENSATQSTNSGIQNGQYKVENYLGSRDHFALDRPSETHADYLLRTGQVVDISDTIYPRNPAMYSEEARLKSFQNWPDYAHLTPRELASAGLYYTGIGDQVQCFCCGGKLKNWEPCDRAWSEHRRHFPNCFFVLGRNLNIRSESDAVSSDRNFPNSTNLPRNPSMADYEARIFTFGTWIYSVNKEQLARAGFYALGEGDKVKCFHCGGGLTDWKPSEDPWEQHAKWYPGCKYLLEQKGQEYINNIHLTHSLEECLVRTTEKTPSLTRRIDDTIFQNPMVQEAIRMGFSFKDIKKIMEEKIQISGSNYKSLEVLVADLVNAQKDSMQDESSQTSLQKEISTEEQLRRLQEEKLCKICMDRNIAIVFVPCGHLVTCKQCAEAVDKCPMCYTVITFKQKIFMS

For the compound `COCCOC(=O)N1C(=O)[C@@]2(c3cc(C#Cc4ccc(OC)cc4)ccc31)[C@H](c1ccc(OCCO)cc1)N1[C@H](c3ccccc3)[C@H](c3ccccc3)OC(=O)[C@H]1[C@@H]2C(=O)Nc1nc2ccccc2s1`, the z-score is -0.922 in assay [1]; 0.829 in assay [2]; -1.26 in [3]; -0.569 in assay [4]; -1.26 in assay [5]; -2.86 in assay [6]. Further, the z-score in assay [7] was 3.99 (inactive); in assay [8] it was -0.735; in [9], -1.13; in [10], -0.285 (inactive); in [11], 1.62; in assay [12] it was 1.21 (inactive). Further, the z-score in assay [13] was -0.606 (inactive); in assay [15] it was 1.5 (inactive); in [16], 1.56 (inactive); in assay [17] it was 0.0318 (inactive); in assay [18] it was -0.389 (inactive); in assay [19] it was 0.46. Besides, the composite z-score in assay [14] was -1 (inactive); in [20], 0.259.
As to `[N-]=[N+]=Nc1ccccc1C[C@]1(C(=O)NCc2ccccc2)COC(c2ccc(OCCCO)cc2)=N1`, the z-score in assay [1] was -0.827; in assay [2] it was -0.143; in assay [3] it was -1.65; in assay [4], -3.58; in assay [5], -4.42; in assay [6], 0.789. For the same compound, the z-score is 0.443 (inactive) in assay [7]; -1.17 in assay [8]; -2.33 in assay [9]; -1.41 (inactive) in [10]; -0.85 in [11]; 0.858 (inactive) in assay [12]. For the same compound, the z-score was -5.51 (inactive) in [13]; -0.0837 (inactive) in [15]; 2.15 (inactive) in assay [16]; 0.728 (inactive) in assay [17]; 0.161 (inactive) in assay [18]; -4.83 in assay [19]. Besides, the composite z-score in [14] is 0.363 (inactive); in assay [20], 0.212.
For `COCCCNC(=O)[C@@]1(c2ccc([N+](=O)[O-])cc2)CC(=O)N(CC23CC4CC(CC(C4)C2)C3)[C@@H]1c1ccc(CO)cc1I`, the z-score in [1] was -1.28; in assay [2] it was -0.64; in assay [3], -2.75; in assay [4] it was -3.75; in assay [5] it was -4.35; in assay [6], 2.16. Moreover, the z-score is -1.23 (inactive) in assay [7]; -1.02 in [8]; -1.81 in assay [9]; -2.76 (inactive) in assay [10]; -2.61 in assay [11]; 1.02 (inactive) in assay [12]. For the same compound, the z-score in assay [13] is -3.15 (inactive); in assay [15] it was 0.457 (inactive); in [16] it was 2.43 (inactive); in [17], -0.0284 (inactive); in assay [18] it was -0.107 (inactive); in assay [19], -3.52. Moreover, the figures for the composite z-score in assay [14] and in [20] were 1.11 (inactive) and 0.144, respectively.
Turning to `COc1cc(NN2C(C(O)c3ccccc3)C=CC3C(=O)N(C)C(=O)C32)cc(OC)c1OC` (stereo not given), the z-score in assay [1] was -0.209; in assay [2], 0.68; in assay [3] it was -0.131; in [4] it was -1.34; in assay [5], -0.589; in assay [6] it was -0.944. The z-score in [7] was 0.215 (inactive); in assay [8], -0.413; in assay [9] it was -1.54; in assay [10], -1.52 (inactive); in assay [11], -2.2; in assay [12] it was 0.758 (inactive). The z-score is -1.23 (inactive) in [13]; 0.574 (inactive) in assay [15]; -0.0472 (inactive) in assay [16]; -0.466 (inactive) in assay [17]; -0.882 (inactive) in assay [18]; -1.32 in [19]. Also, the values for the composite z-score in assay [14] and in assay [20] were -2.04 (inactive) and 0.0024, respectively.
On to `CCCCCN1CC=CC23O[C@@H]4/C=C\CCC(C)OC(=O)C4[C@H]2C(=O)N(CCCCCCO)[C@@H]3C1=O` (stereo not given in full), for which the z-score is 0.29 in assay [1]; 0.644 in assay [2]; 0.822 in assay [3]; 1.6 in assay [4]; 0.656 in assay [5]; 0.589 in [6]. For the same compound, the z-score in assay [7] was 0.785 (inactive); in assay [8] it was -0.141; in assay [9] it was -0.459; in [10], 0.944 (inactive); in assay [11], 1.1; in assay [12], -0.262 (inactive). Besides, the z-score in [13] is 0.798 (inactive); in assay [15] it was 0.165 (inactive); in assay [16], 0.422 (inactive); in [17] it was 1.11 (inactive); in assay [18] it was 0.848 (inactive); in [19], 1.26. Moreover, the composite z-score in assay [14] was -1.35 (inactive); in [20], -0.359.
Take `C=C[C@@H](OC)[C@H](OC(=O)Nc1ccc(SC)cc1)c1ccc(OCCO)cc1`: the z-score in assay [1] is -0.568; in [2] it was 0.222; in assay [3], -0.587; in [4], -2.08; in assay [5], -1.56; in assay [6] it was -2.68. In addition, the z-score in [7] is 0.286 (inactive); in [8], -0.151; in assay [9], -0.333; in assay [10], -0.285 (inactive); in assay [11], -0.8; in assay [12] it was -0.88 (inactive). The z-score in assay [13] is -0.415 (inactive); in assay [15], 0.838 (inactive); in assay [16], 0.884 (inactive); in [17], -0.967 (inactive); in assay [18], -1.5 (inactive); in assay [19], -0.306. Further, the composite z-score is -0.915 (inactive) in assay [14] and -0.0918 in [20].
Regarding `CN1C(=O)C2C=CC(C(O)c3ccc(I)cc3)N(Nc3ccccc3)C2C1=O` (stereo not given), the z-score in [1] is -0.596; in assay [2] it was -0.0039; in assay [3], -0.268; in [4] it was -0.521; in [5] it was -0.0284; in [6], -1.07. The z-score in [7] was -1.09 (inactive); in assay [8], -0.177; in [9], 0.0807; in [10] it was -0.962 (inactive); in assay [11], -1.25; in assay [12] it was -0.245 (inactive). For the same compound, the z-score in assay [13] was -0.994 (inactive); in assay [15], 0.683 (inactive); in assay [16] it was -0.0359 (inactive); in assay [17] it was -1.28 (inactive); in assay [18] it was -1.4 (inactive); in assay [19] it was -1.37. The composite z-score in assay [14] is -0.359 (inactive); in assay [20] it was 0.114.
As for `COc1ccc([Si](C)(C)[C@H]2[C@H](CCO)O[C@@]3(C(=O)N(Cc4ccc(N5C(=O)c6ccccc6Oc6ccccc65)cc4)c4ccccc43)[C@@H]2C)cc1`, the z-score in assay [1] is -0.573; in [2], 0.56; in assay [3], -2.71; in assay [4], -2.79; in assay [5], -4.04; in assay [6] it was 0.0142. Also, the z-score in assay [7] was 0.821 (inactive); in [8] it was -1.01; in [9], -2.04; in assay [10] it was -2.45 (inactive); in assay [11], -1.49; in assay [12], 0.884 (inactive). Besides, the z-score was -3.52 (inactive) in assay [13]; 2.72 (inactive) in assay [15]; 4.11 (inactive) in assay [16]; 1.78 (inactive) in [17]; 0.987 (inactive) in [18]; -3.67 in assay [19]. Moreover, the composite z-score was 0.198 (inactive) in assay [14] and -0.115 in [20].
`[N-]=[N+]=NCc1ccccc1[C@@H]1OC(c2ccc(OCCCO)cc2)=N[C@]1(Cc1ccccc1N=[N+]=[N-])C(=O)NCCN1CCOCC1`: the z-score in assay [1] was 0.0239; in assay [2], 0.727; in assay [3], 0.695; in assay [4] it was -1.17; in [5], -1.09; in [6] it was 0.988. The z-score is 0.564 (inactive) in assay [7]; -0.96 in assay [8]; -0.212 in [9]; 0.162 (inactive) in [10]; -0.591 in assay [11]; -2.33 (inactive) in [12]. Also, the z-score was 0.0903 (inactive) in assay [13]; 0.385 (inactive) in assay [15]; -0.186 (inactive) in assay [16]; 0.191 (inactive) in assay [17]; -0.215 (inactive) in [18]; -0.846 in [19]. The composite z-score in assay [14] was -0.549 (inactive); in assay [20], -0.0826.
